# About 79,000 compounds went through this panel and 15% of them were active in at least one assay; those are over-represented in the sample as a whole. Unmarked numbers belong to inactive results. Calls of active or inactive are those of the source. No stated cut-off is given here; in the data, active means growth inhibition above about 70%; inactive means the rest.
# Key:
# [1] = NCI Yeast Anticancer Drug Screen. Data for the rad52 strain (AID 147);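 further: 0% = growth of vehicle-treated control cultures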; details: S. cerevisiae rad52 mutant growth inhibition, active compounds read high
# Method in brief: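 Screen used a yeast mutant impaired in DNA repair. After compound exposure, growth was measured. Values reflect inhibition compared with vehicle-treated cells.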
# [2] = NCI Yeast Anticancer Drug Screen. Data for the wt1 strain (AID 149);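 further: 0% = growth of vehicle-treated wt1 cultures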; details: S. cerevisiae wt1 strain (SPY 50644) growth inhibition, active compounds read high
# Method in brief: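 Vehicle-normalised growth inhibition; strain wt1; compound exposure.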
# [3] = NCI Yeast Anticancer Drug Screen. Data for the rad50 strain (AID 155);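 further: 0% = growth of vehicle-only cultures of the same strain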; details: S. cerevisiae rad50 strain growth inhibition, active compounds read high
# Method in brief: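 A DNA repair-deficient yeast mutant serves as the test organism; compound-induced growth inhibition is calculated against vehicle-treated cells.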
# [4] = NCI Yeast Anticancer Drug Screen. Data for the mec2-1 strain (AID 157); details: S. cerevisiae mec2-1 strain, active compounds read high
# Method in brief: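 Readout is yeast growth inhibition, normalised to vehicle-treated controls, in the mec2-1 strain exposed to compound.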
# [5] = NCI Yeast Anticancer Drug Screen. Data for the rad14 strain (AID 159);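 further: 0% = growth of vehicle-treated control cultures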; details: S. cerevisiae rad14 strain growth inhibition, active compounds read high
# Method in brief: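 Vehicle-treated cultures served as the baseline for growth inhibition of a DNA repair-mutant yeast strain exposed to each compound.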
# [6] = NCI Yeast Anticancer Drug Screen. Data for the sgs1 mgt1 strain (AID 161);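 further: 0% = growth of cultures given vehicle only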; details: S. cerevisiae sgs1 mgt1 strain, active compounds read high
# Method in brief: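 Percent growth inhibition was derived by comparing compound-exposed mutant yeast with vehicle-exposed cultures. The strain carries alterations in DNA damage repair.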
# [7] = NCI Yeast Anticancer Drug Screen. Data for the CLN2oe strain (AID 163);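 further: 0% = growth of vehicle-only control cultures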; details: S. cerevisiae CLN2oe strain, active compounds read high
# Method in brief: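 Values reflect how much compound exposure reduced yeast growth, referenced to vehicle-exposed cells. Assay organism is a strain with a defined genetic change affecting cell-cycle control.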
# [8] = NCI Yeast Anticancer Drug Screen. Data for the cln2 rad14 strain (AID 165);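 further: 0% = growth equal to vehicle treated cultures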; details: S. cerevisiae cln2 rad14 strain, active compounds read high
# Method in brief: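 Relative to vehicle controls, growth inhibition of compound-treated cln2 rad14 yeast was recorded.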
# [9] = NCI Yeast Anticancer Drug Screen. Data for the bub3 strain (AID 167); details: S. cerevisiae bub3 mutant strain, active compounds read high
# Method in brief: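 Inhibition values come from growth of compound-treated mutant yeast normalised to vehicle-treated controls.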
# [10] = NCI Yeast Anticancer Drug Screen. Data for the wt2 strain (AID 169);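 further: 0% = growth of vehicle-treated yeast cultures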; details: S. cerevisiae wt2 strain growth inhibition, active compounds read high
# Method in brief: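 Values express reduction in yeast growth under compound treatment, referenced to vehicle-treated cells.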
# [11] = NCI Yeast Anticancer Drug Screen. Data for the mlh1 strain (AID 171);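 further: 0% = growth of vehicle-treated control cultures of the same strain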; details: S. cerevisiae mlh1 strain growth inhibition, active compounds read high
# Method in brief: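 Steps: expose the defined-mutant yeast strain to compound; expose a parallel culture to vehicle; measure growth; express compound effect as inhibition relative to the vehicle culture.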
# [12] = NCI Yeast Anticancer Drug Screen. Data for the sgs1 strain (AID 173);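 further: 0% = growth of vehicle-only control cultures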; details: S. cerevisiae sgs1 mutant, active compounds read high
# Method in brief: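 Treat defined-mutant yeast with compound; measure growth; calculate inhibition relative to vehicle-treated cells.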
# [13] = NCI Yeast Anticancer Drug Screen. Data for the mlh1 rad18 strain (AID 175); details: S. cerevisiae mlh1 rad18 strain growth inhibition, active compounds read high
# Method in brief: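 Test agents were incubated with a yeast strain of defined genotype (DNA damage repair defect). Inhibition of growth was derived by comparison with vehicle-exposed cultures.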
# [14] = NCI Yeast Anticancer Drug Screen. Data for the rad18 strain (AID 177); details: S. cerevisiae rad18 mutant growth inhibition, active compounds read high
# Method in brief: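 A genetically defined yeast mutant impaired in DNA damage repair was treated with test compounds, then its growth was measured against cultures receiving vehicle alone.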
# [15] = at 5.0 µM (retest, dose inferred, filed as 0.5)
# [16] = at 50.0 µM (retest, dose inferred, filed as 5.0)
smiles,measurement,setting,value
CCCCCCCCCCCc1nc(N)n[nH]1,growth inhibition,[1]; at 1.2 µM,-1%
same,growth inhibition,[1]; at 3.7 µM,-7%
same,growth inhibition,[1]; at 11.0 µM,5%
same,growth inhibition,[1]; at 33.0 µM,87% (active)
same,growth inhibition,[1]; at 100.0 µM,96% (active)
same,growth inhibition,[2]; at 1.2 µM,-3%
same,growth inhibition,[2]; at 3.7 µM,-4%
same,growth inhibition,[2]; at 11.0 µM,1%
same,growth inhibition,[2]; at 33.0 µM,67%
same,growth inhibition,[2]; at 100.0 µM,95% (active)
same,growth inhibition,[3]; at 1.2 µM,-11%
same,growth inhibition,[3]; at 3.7 µM,-13%
same,growth inhibition,[3]; [15],-181%
same,growth inhibition,[3]; at 11.0 µM,-7%
same,growth inhibition,[3]; at 33.0 µM,92% (active)
same,growth inhibition,[3]; [16],81% (active)
same,growth inhibition,[3]; at 50.0 µM,97.1% (active)
same,growth inhibition,[3]; at 100.0 µM,96% (active)
same,growth inhibition,[4]; at 1.2 µM,-4%
same,growth inhibition,[4]; at 3.7 µM,1%
same,growth inhibition,[4]; [15],-48%
same,growth inhibition,[4]; at 11.0 µM,0%
same,growth inhibition,[4]; at 33.0 µM,73% (active)
same,growth inhibition,[4]; [16],87% (active)
same,growth inhibition,[4]; at 50.0 µM,96.7% (active)
same,growth inhibition,[4]; at 100.0 µM,93% (active)
same,growth inhibition,[5]; at 1.2 µM,5%
same,growth inhibition,[5]; at 3.7 µM,1%
same,growth inhibition,[5]; at 11.0 µM,7%
same,growth inhibition,[5]; at 33.0 µM,65%
same,growth inhibition,[5]; at 100.0 µM,96% (active)
same,growth inhibition,[6]; [15],-66%
same,growth inhibition,[6]; [16],59%
same,growth inhibition,[6]; at 50.0 µM,80.6% (active)
same,growth inhibition,[7]; at 1.2 µM,-3%
same,growth inhibition,[7]; at 3.7 µM,-6%
same,growth inhibition,[7]; at 11.0 µM,-13%
same,growth inhibition,[7]; at 33.0 µM,16%
same,growth inhibition,[7]; at 100.0 µM,82% (active)
same,growth inhibition,[8]; [15],-79%
same,growth inhibition,[8]; [16],62%
same,growth inhibition,[8]; at 50.0 µM,75.9% (active)
same,growth inhibition,[9]; at 1.2 µM,5%
same,growth inhibition,[9]; at 3.7 µM,-2%
same,growth inhibition,[9]; [15],-79%
same,growth inhibition,[9]; at 11.0 µM,4%
same,growth inhibition,[9]; at 33.0 µM,75% (active)
same,growth inhibition,[9]; [16],88% (active)
same,growth inhibition,[9]; at 50.0 µM,95.8% (active)
same,growth inhibition,[9]; at 100.0 µM,91% (active)
same,growth inhibition,[10]; at 1.2 µM,5%
same,growth inhibition,[10]; at 3.7 µM,6%
same,growth inhibition,[10]; at 11.0 µM,24%
same,growth inhibition,[10]; at 33.0 µM,92% (active)
same,growth inhibition,[10]; at 100.0 µM,97% (active)
same,growth inhibition,[11]; at 1.2 µM,-10%
same,growth inhibition,[11]; at 3.7 µM,-6%
same,growth inhibition,[11]; at 11.0 µM,-3%
same,growth inhibition,[11]; at 33.0 µM,79% (active)
same,growth inhibition,[11]; at 100.0 µM,95% (active)
same,growth inhibition,[12]; at 1.2 µM,-5%
same,growth inhibition,[12]; at 3.7 µM,-13%
same,growth inhibition,[12]; at 11.0 µM,21%
same,growth inhibition,[12]; at 33.0 µM,92% (active)
same,growth inhibition,[12]; at 100.0 µM,96% (active)
same,growth inhibition,[13]; [15],-154%
same,growth inhibition,[13]; [16],20%
same,growth inhibition,[13]; at 50.0 µM,93% (active)
same,growth inhibition,[14]; at 1.2 µM,-12%
same,growth inhibition,[14]; at 3.7 µM,-5%
same,growth inhibition,[14]; at 11.0 µM,-7%
same,growth inhibition,[14]; at 33.0 µM,68%
same,growth inhibition,[14]; at 100.0 µM,94% (active)

# — PubChem BioAssay (NCI)
